{"source": "PubChem BioAssay (EPA / NIEHS)", "key": {"[1]": {"read-out": "Interleukin-8 (IL8), CXCL8 (gene 3576)", "assay": "BSK_IMphg_IL8: BioMAP Diversity Plus: IMphg Assay for Interleukin-8 (IL8) Biomarker Activity (AID 2284277)", "conditions": "primary human endothelial cells with macrophages", "summary_of_the_method": "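Co-culture of human venular endothelial cells and macrophages exposed to chemicals for 24 h; IL-8 quantified by ELISA and compared against the DMSO baseline, with SRB total-protein staining in parallel cultures for cytotoxicity.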"}, "[2]": {"read-out": "Intercellular Adhesion Molecule 1 (ICAM1), ICAM1 (gene 3383)", "assay": "BSK_BE3C_ICAM1: BioMAP Diversity Plus: BE3C Assay for Intercellular Adhesion Molecule 1 (ICAM1) Biomarker Activity (AID 2284278)", "conditions": "primary human bronchial epithelial cells", "summary_of_the_method": "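Human primary bronchial epithelial cultures; compound added; 24 h incubation; cell-surface ICAM-1 measured by ELISA; signal increase fitted relative to DMSO negative control.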"}, "[3]": {"read-out": "Interleukin-8 (IL8), CXCL8 (gene 3576)", "assay": "BSK_BE3C_IL8: BioMAP Diversity Plus: BE3C Assay for Interleukin-8 (IL8) Biomarker Activity (AID 2284280)", "conditions": "primary human bronchial epithelial cells", "summary_of_the_method": "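IL-8 signal gain, normalised to DMSO vehicle, was scored after a 24 h chemical exposure of primary human bronchial epithelial cells, with detection by ELISA.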"}, "[4]": {"read-out": "Epidermal growth factor receptor (EGFR), EGFR (gene 1956)", "assay": "BSK_BE3C_EGFR: BioMAP Diversity Plus: BE3C Assay for Epidermal growth factor receptor (EGFR) Biomarker Activity (AID 2284281)", "conditions": "primary human bronchial epithelial cells", "summary_of_the_method": "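Compound is added to human bronchial epithelial cells, cells incubate 24 h, then EGFR is detected by ELISA. Values reflect positive-direction fitting relative to DMSO.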"}, "[5]": {"read-out": "Matrix Metallopeptidase 9 (MMP9), MMP9 (gene 4318)", "assay": "BSK_BE3C_MMP9: BioMAP Diversity Plus: BE3C Assay for Matrix Metallopeptidase 9 (MMP9) Biomarker Activity (AID 2284283)", "conditions": "primary human bronchial epithelial cells", "summary_of_the_method": "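Human primary bronchial epithelial cells in the BE3C system were dosed with compound for 24 h. MMP-9 was measured by ELISA, and the positive-direction response was fitted relative to DMSO as baseline. Parallel SRB staining gauged cytotoxicity.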"}, "[6]": {"read-out": "Plasminogen activator inhibitor-1 (PAI1), SERPINE1 (gene 5054)", "assay": "BSK_CASM3C_PAI1: BioMAP Diversity Plus: CASM3C Assay for Plasminogen activator inhibitor-1 (PAI1) Biomarker Activity (AID 2284284)", "conditions": "primary human coronary artery smooth muscle cells"}, "[7]": {"read-out": "Monocyte Chemoattractant Protein-1 (MCP1), CCL2 (gene 6347)", "assay": "BSK_hDFCGF_MCP1: BioMAP Diversity Plus: hDFCGF Assay for Monocyte Chemoattractant Protein-1 (MCP1) Biomarker Activity (AID 2284285)", "conditions": "primary human foreskin fibroblasts", "summary_of_the_method": "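Human foreskin fibroblasts (hDFCGF system) were exposed to compound and secreted MCP-1 was measured by ELISA after 24 hours. Activity was fitted relative to DMSO. Cytotoxicity was checked by SRB total-protein staining in parallel cultures.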"}, "[8]": {"read-out": "Intercellular Adhesion Molecule 1 (ICAM1), ICAM1 (gene 3383)", "assay": "BSK_hDFCGF_ICAM1: BioMAP Diversity Plus: hDFCGF Assay for Intercellular Adhesion Molecule 1 (ICAM1) Biomarker Activity (AID 2284287)", "conditions": "primary human foreskin fibroblasts", "summary_of_the_method": "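Primary human foreskin fibroblasts (hDFCGF system) dosed with chemical; ICAM-1 quantified by ELISA at 24 h relative to DMSO. Parallel SRB total-protein staining to assess overt cytotoxicity.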"}, "[9]": {"read-out": "TIMP metallopeptidase inhibitor 2 (TIMP2), TIMP2 (gene 7077)", "assay": "BSK_hDFCGF_TIMP2: BioMAP Diversity Plus: hDFCGF Assay for TIMP metallopeptidase inhibitor 2 (TIMP2) Biomarker Activity (AID 2284289)", "conditions": "primary human foreskin fibroblasts", "summary_of_the_method": "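Primary human foreskin fibroblasts in the hDFCGF system, dosed for 24 h; TIMP-2 level measured by ELISA, fitted in the positive direction against DMSO; cytotoxicity checked in parallel by sulforhodamine B total protein staining.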"}, "[10]": {"read-out": "Interleukin-1 alpha (IL1a), IL1A (gene 3552)", "assay": "BSK_IMphg_IL1a: BioMAP Diversity Plus: IMphg Assay for Interleukin-1 alpha (IL1a) Biomarker Activity (AID 2284290)", "conditions": "primary human endothelial cells with macrophages", "summary_of_the_method": "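Human venular endothelial cells co-cultured with macrophages, IMphg system. IL-1α is measured by ELISA 24 h after dosing and fitted in the positive direction against DMSO. Cytotoxicity is assessed by SRB staining of parallel cultures.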"}}, "note": "Where “and” joins values, the source holds several entries; their conditions need not be identical. Identical values can stand only once. A structure can be active in one record and inactive in another. Calls of active or inactive are those of the source. Rule for the calls: active = hit-call score of the fitted dose curve at least 0.9, where 1 is the maximum; inactive = score below 0.9.", "data": [{"smiles": "O=C(Cl)C(F)(F)C(F)(F)C(F)(F)C(=O)Cl", "values": [{"measurement": "outcome", "setting": "[1]", "value": "inactive"}, {"measurement": "outcome", "setting": "[2]", "value": "inactive"}, {"measurement": "outcome", "setting": "[3]", "value": "inactive"}, {"measurement": "outcome", "setting": "[4]", "value": "inactive"}, {"measurement": "outcome", "setting": "[5]", "value": "inactive"}, {"measurement": "outcome", "setting": "[6]", "value": "inactive"}, {"measurement": "outcome", "setting": "[7]", "value": "inactive"}, {"measurement": "outcome", "setting": "[8]", "value": "inactive"}, {"measurement": "outcome", "setting": "[9]", "value": "inactive"}, {"measurement": "outcome", "setting": "[10]", "value": "inactive"}]}, {"smiles": "FC(F)(F)COC(OCC(F)(F)F)OCC(F)(F)F", "values": [{"measurement": "outcome", "setting": "[1]", "value": "inactive"}, {"measurement": "outcome", "setting": "[2]", "value": "inactive"}, {"measurement": "outcome", "setting": "[3]", "value": "inactive"}, {"measurement": "outcome", "setting": "[4]", "value": "inactive"}, {"measurement": "outcome", "setting": "[5]", "value": "inactive"}, {"measurement": "outcome", "setting": "[6]", "value": "inactive"}, {"measurement": "outcome", "setting": "[7]", "value": "inactive"}, {"measurement": "outcome", "setting": "[8]", "value": "inactive"}, {"measurement": "outcome", "setting": "[9]", "value": "inactive"}, {"measurement": "outcome", "setting": "[10]", "value": "inactive"}]}, {"smiles": "OC(O)(C(F)C(O)(O)C(F)(F)F)C(F)(F)F", "values": [{"measurement": "AC50", "setting": "[1]", "value": "50.1 µM (active)"}, {"measurement": "outcome", "setting": "[1]", "value": "inactive"}, {"measurement": "outcome", "setting": "[2]", "value": "inactive"}, {"measurement": "AC50", "setting": "[3]", "value": "22 µM (active)"}, {"measurement": "outcome", "setting": "[3]", "value": "inactive"}, {"measurement": "outcome", "setting": "[4]", "value": "inactive"}, {"measurement": "outcome", "setting": "[5]", "value": "inactive"}, {"measurement": "outcome", "setting": "[6]", "value": "inactive"}, {"measurement": "outcome", "setting": "[7]", "value": "inactive"}, {"measurement": "outcome", "setting": "[8]", "value": "inactive"}, {"measurement": "AC50", "setting": "[9]", "value": "7.41 µM (active) and 22.4 µM (active)"}, {"measurement": "outcome", "setting": "[10]", "value": "inactive"}]}, {"smiles": "FC(F)(F)C(F)(F)C(F)(F)C(F)(F)C(F)(F)C(F)(F)I", "values": [{"measurement": "outcome", "setting": "[1]", "value": "inactive"}, {"measurement": "outcome", "setting": "[2]", "value": "inactive"}, {"measurement": "outcome", "setting": "[3]", "value": "inactive"}, {"measurement": "outcome", "setting": "[4]", "value": "inactive"}, {"measurement": "outcome", "setting": "[5]", "value": "inactive"}, {"measurement": "outcome", "setting": "[6]", "value": "inactive"}, {"measurement": "AC50", "setting": "[7]", "value": "28.2 µM (active)"}, {"measurement": "outcome", "setting": "[7]", "value": "inactive"}, {"measurement": "outcome", "setting": "[8]", "value": "inactive"}, {"measurement": "outcome", "setting": "[9]", "value": "inactive"}, {"measurement": "outcome", "setting": "[10]", "value": "inactive"}]}, {"smiles": "C[Si](C)(C)C(F)(F)C(F)(F)C(F)(F)F", "values": [{"measurement": "outcome", "setting": "[1]", "value": "inactive"}, {"measurement": "outcome", "setting": "[2]", "value": "inactive"}, {"measurement": "outcome", "setting": "[3]", "value": "inactive"}, {"measurement": "outcome", "setting": "[4]", "value": "inactive"}, {"measurement": "outcome", "setting": "[5]", "value": "inactive"}, {"measurement": "outcome", "setting": "[6]", "value": "inactive"}, {"measurement": "outcome", "setting": "[7]", "value": "inactive"}, {"measurement": "outcome", "setting": "[8]", "value": "inactive"}, {"measurement": "outcome", "setting": "[9]", "value": "inactive"}, {"measurement": "outcome", "setting": "[10]", "value": "inactive"}]}, {"smiles": "FC(F)=C(F)C(F)(F)C(F)(F)C(F)(F)C(F)(F)C(F)(F)C(F)(F)F", "values": [{"measurement": "outcome", "setting": "[1]", "value": "inactive"}, {"measurement": "outcome", "setting": "[2]", "value": "inactive"}, {"measurement": "outcome", "setting": "[3]", "value": "inactive"}, {"measurement": "outcome", "setting": "[4]", "value": "inactive"}, {"measurement": "outcome", "setting": "[5]", "value": "inactive"}, {"measurement": "outcome", "setting": "[6]", "value": "inactive"}, {"measurement": "outcome", "setting": "[7]", "value": "inactive"}, {"measurement": "outcome", "setting": "[8]", "value": "inactive"}, {"measurement": "outcome", "setting": "[9]", "value": "inactive"}, {"measurement": "outcome", "setting": "[10]", "value": "inactive"}]}, {"smiles": "NCC(F)(F)C(F)(F)C(F)(F)C(F)(F)F", "values": [{"measurement": "outcome", "setting": "[1]", "value": "inactive"}, {"measurement": "outcome", "setting": "[2]", "value": "inactive"}, {"measurement": "outcome", "setting": "[3]", "value": "inactive"}, {"measurement": "outcome", "setting": "[4]", "value": "inactive"}, {"measurement": "outcome", "setting": "[5]", "value": "inactive"}, {"measurement": "outcome", "setting": "[6]", "value": "inactive"}, {"measurement": "outcome", "setting": "[7]", "value": "inactive"}, {"measurement": "outcome", "setting": "[8]", "value": "inactive"}, {"measurement": "outcome", "setting": "[9]", "value": "inactive"}, {"measurement": "outcome", "setting": "[10]", "value": "inactive"}]}, {"smiles": "OCCC(F)(F)C(F)(F)C(F)(F)C(F)(F)F", "values": [{"measurement": "outcome", "setting": "[1]", "value": "inactive"}, {"measurement": "outcome", "setting": "[2]", "value": "inactive"}, {"measurement": "outcome", "setting": "[3]", "value": "inactive"}, {"measurement": "outcome", "setting": "[4]", "value": "inactive"}, {"measurement": "outcome", "setting": "[5]", "value": "inactive"}, {"measurement": "outcome", "setting": "[6]", "value": "inactive"}, {"measurement": "outcome", "setting": "[7]", "value": "inactive"}, {"measurement": "outcome", "setting": "[8]", "value": "inactive"}, {"measurement": "outcome", "setting": "[9]", "value": "inactive"}, {"measurement": "outcome", "setting": "[10]", "value": "inactive"}]}, {"smiles": "FC(F)C(F)(F)COCC1CO1", "note": "(stereo not drawn)", "values": [{"measurement": "outcome", "setting": "[1]", "value": "inactive"}, {"measurement": "outcome", "setting": "[2]", "value": "inactive"}, {"measurement": "outcome", "setting": "[3]", "value": "inactive"}, {"measurement": "outcome", "setting": "[4]", "value": "inactive"}, {"measurement": "outcome", "setting": "[5]", "value": "inactive"}, {"measurement": "outcome", "setting": "[6]", "value": "inactive"}, {"measurement": "outcome", "setting": "[7]", "value": "inactive"}, {"measurement": "outcome", "setting": "[8]", "value": "inactive"}, {"measurement": "outcome", "setting": "[9]", "value": "inactive"}, {"measurement": "outcome", "setting": "[10]", "value": "inactive"}]}, {"smiles": "O=S(=O)(O)CCC(F)(F)C(F)(F)C(F)(F)C(F)(F)C(F)(F)C(F)(F)F", "values": [{"measurement": "outcome", "setting": "[1]", "value": "inactive"}, {"measurement": "outcome", "setting": "[2]", "value": "inactive"}, {"measurement": "outcome", "setting": "[3]", "value": "inactive"}, {"measurement": "outcome", "setting": "[4]", "value": "inactive"}, {"measurement": "outcome", "setting": "[5]", "value": "inactive"}, {"measurement": "outcome", "setting": "[6]", "value": "inactive"}, {"measurement": "outcome", "setting": "[7]", "value": "inactive"}, {"measurement": "outcome", "setting": "[8]", "value": "inactive"}, {"measurement": "outcome", "setting": "[9]", "value": "inactive"}, {"measurement": "outcome", "setting": "[10]", "value": "inactive"}]}]}
